# Source: PubChem BioAssay
# Calls of active or inactive are those of the source. Unless noted, no rule for the calls is given here.
# Legend:
# [1] = system: Wnt5a (protein binding on small-molecule microarray); experiment: Wnt5a binders on small-molecule microarray, primary screen, biophysical, 635/667 nm fluorescence (AID 1142); settings: 635 nm fluorescence, higher = more signal;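 also: fluorescence read at 667 nm with signal to noise per printed feature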
# [2] = cell viability in Huh7 cells, primary screen, cytotoxicity control for HCV replication inhibitor project, CellTiter-Glo luminescence, basal, 48 h (AID 1143); settings: Huh7 HCV replicon, higher = more signal, called active from +8 up or from −8 down;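 also: Huh7 hepatoma cells carrying a hepatitis C replication reporter with no stimulus; test concentration not given here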
# [3] = P. aeruginosa biofilm formation inhibitors, primary screen, PAO1 strain, BacTiter-Glo luminescence, LB-PBS (AID 1144); settings: 12 h, higher = more signal
# [4] = CREB reporter modulators without forskolin, primary screen, cell-based, PC12, CRE-LacZ reporter, unstimulated (AID 1145); settings: no forskolin, luminescence, 4.5 h, higher = more signal, called active from +8 up or from −8 down
# [5] = CREB reporter modulators under forskolin, primary screen, cell-based, PC12, CRE-LacZ reporter, forskolin-stimulated (AID 1146); settings: luminescence, 4.5 h, higher = more signal, called active from +8 up or from −8 down;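 also: PC12 cells with 6xCRE LacZ reporter stimulated by forskolin 10 µM; beta-galactosidase reporter signal reflecting CREB driven transcription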
# [6] = molecular target: Streptavidin (Streptomyces avidinii) (UniProt P22629); experiment: streptavidin binders on small-molecule microarray, primary screen, artefact control for SMM compound annotation, biophysical, 635/667 nm fluorescence (AID 1147); settings: streptavidin binding, higher = more signal;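 also: signal reflects streptavidin binding to arrayed compounds as a control protein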
# [7] = small-molecule binders of probe aInhba, primary screen, biochemical, small-molecule microarray, 635/667 nm fluorescence (AID 1148); settings: higher = more signal;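 also: score merges 667nm spot fluorescence with signal-to-noise for antibody binding to printed compounds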
# [8] = molecular target: Torsin-1A (Homo sapiens) (UniProt O14656); experiment: torsin A binders from cell lysate, primary screen, small-molecule microarray, wild-type, 635/667 nm (AID 1149); settings: COS7 hTOR1A-WT lysate, 635 nm fluorescence, higher = more signal
# [9] = molecular target: Torsin-1A (Homo sapiens) (UniProt O14656); experiment: small-molecule binders of mutant TOR1A in lysate, primary screen, cell lysate, small-molecule microarray, COS7 lysate, 635/667 nm fluorescence (AID 1150); settings: COS7 hTOR1A mutant lysate, 635 nm fluorescence, higher = more signal;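 also: score pools 667 nm emission and signal to noise measuring lysate protein binding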
# [10] = system: Sonic hedgehog protein (Shh); experiment: small-molecule binders of Shh protein, primary screen, biochemical, small-molecule microarray, 635/667 nm fluorescence (AID 1151); settings: small-molecule microarray binding, 635 nm fluorescence; higher = more signal;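 also: Shh protein binding to compounds spotted on small-molecule microarray slides; score combines spot fluorescence intensity with signal-to-noise across triplicate slides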
# [11] = E. coli DRC41 culture turbidity changes, primary screen, E. coli filamentation inducer project, strain DRC41, OD650, 48 h (AID 1152);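 also: E. coli MC1000 strain DRC41 lacking acrAB efflux pump and sulA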; settings: E. coli DRC41 (acrAB sulA), higher = more signal, called active from +8 up or from −8 down
# [12] = small-molecule binders of probe aLefty1, primary screen, biochemical, small-molecule microarray, 635/667 nm fluorescence (AID 1153); settings: higher = more signal;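 also: score merges spot fluorescence with signal-to-noise ratio from the scanned slide images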
# [13] = PSAC antagonists in infected red cells, primary screen, cell-based, P. falciparum Indochina, OD700, 1 h (AID 1154); settings: P. falciparum Indochina infected RBC osmotic lysis, higher = more signal, called active from +8 up or from −8 down
# [14] = PSAC antagonists in infected red cells, primary screen, cell-based, P. falciparum Indochina, OD700, 2 h (AID 1155);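 also: lysis reports solute entry through the parasite surface anion channel PSAC; channel blockers reduce lysis of infected cells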; settings: P. falciparum Indochina infected erythrocytes, osmotic lysis OD700; higher = more signal, called active from +8 up or from −8 down
# [15] = osmotic lysis modulators in infected erythrocytes, primary screen, PSAC antagonist project, cell-based, P. falciparum Indochina, OD700, 3 h (AID 1156); settings: higher = more signal, called active from +8 up or from −8 down
# [16] = PSAC antagonists in infected red cells, primary screen, cell-based, P. falciparum Indochina, OD700, 18 h (AID 1157); settings: P. falciparum Indochina infected erythrocytes, osmotic lysis OD700, 18 h; higher = more signal, called active from +8 up or from −8 down
# [17] = modulators of S6 phosphorylation in cells, primary screen, cell-based, A549, cytoblot, luminescence, serum-stimulated (AID 1158); settings: A549 phospho-S6 cytoblot, 5 h, higher = more signal;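 also: serum-stimulated A549 lung adenocarcinoma cells; signal is phosphorylated S6 detected by cytoblot immunostaining with HRP secondary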
# [18] = molecular target: NADPH oxidase 2 (Homo sapiens) (UniProt P04839); experiment: NOX2-dependent H2O2 signal modulators, primary screen, NOX inhibitor project, cell-based, HEK293-NOX2, PMA-stimulated, Amplex Red fluorescence (AID 1159); settings: 45 min, higher = more signal, called active from +8 up or from −8 down; also: test concentration not given here
# [19] = molecular target: NADPH oxidase 4 (Homo sapiens) (UniProt Q9NPH5); experiment: NOX4-dependent H2O2 signal modulators, primary screen, NOX inhibitor project, cell-based, HEK293-NOX4, tetracycline-induced, Amplex Red fluorescence (AID 1160); settings: 45 min, higher = more signal, called active from +8 up or from −8 down
# [20] = molecular target: NADPH oxidase 5 (Homo sapiens) (UniProt Q96PH1); experiment: NOX5-dependent H2O2 signal modulators, primary screen, NOX inhibitor project, cell-based, HEK293-NOX5, Amplex Red fluorescence (AID 1161); settings: HEK293-NOX5, ionomycin, 45 min, higher = more signal
# NADPH oxidase 5 (Homo sapiens), sequence (Q96PH1 whole entry, looked up): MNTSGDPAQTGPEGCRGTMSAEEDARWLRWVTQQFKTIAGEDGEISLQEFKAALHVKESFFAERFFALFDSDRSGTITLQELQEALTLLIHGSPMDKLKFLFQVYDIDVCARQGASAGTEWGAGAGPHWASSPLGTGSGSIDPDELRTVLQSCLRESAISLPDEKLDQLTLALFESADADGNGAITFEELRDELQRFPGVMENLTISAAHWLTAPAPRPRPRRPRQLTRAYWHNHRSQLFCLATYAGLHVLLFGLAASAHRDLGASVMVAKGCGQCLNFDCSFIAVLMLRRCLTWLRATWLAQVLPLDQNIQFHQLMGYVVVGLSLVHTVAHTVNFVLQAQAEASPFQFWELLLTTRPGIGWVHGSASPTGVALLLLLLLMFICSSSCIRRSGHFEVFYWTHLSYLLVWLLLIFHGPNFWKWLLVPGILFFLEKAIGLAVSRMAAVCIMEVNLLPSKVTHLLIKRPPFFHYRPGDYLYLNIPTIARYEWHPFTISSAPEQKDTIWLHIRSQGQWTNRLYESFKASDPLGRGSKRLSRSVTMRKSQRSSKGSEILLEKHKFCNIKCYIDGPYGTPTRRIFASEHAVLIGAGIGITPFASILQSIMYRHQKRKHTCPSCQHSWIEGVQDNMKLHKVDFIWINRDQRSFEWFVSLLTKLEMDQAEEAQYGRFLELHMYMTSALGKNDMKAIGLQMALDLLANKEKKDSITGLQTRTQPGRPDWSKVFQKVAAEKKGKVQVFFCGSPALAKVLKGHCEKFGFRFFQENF
# Torsin-1A (Homo sapiens), sequence (O14656 whole entry, looked up): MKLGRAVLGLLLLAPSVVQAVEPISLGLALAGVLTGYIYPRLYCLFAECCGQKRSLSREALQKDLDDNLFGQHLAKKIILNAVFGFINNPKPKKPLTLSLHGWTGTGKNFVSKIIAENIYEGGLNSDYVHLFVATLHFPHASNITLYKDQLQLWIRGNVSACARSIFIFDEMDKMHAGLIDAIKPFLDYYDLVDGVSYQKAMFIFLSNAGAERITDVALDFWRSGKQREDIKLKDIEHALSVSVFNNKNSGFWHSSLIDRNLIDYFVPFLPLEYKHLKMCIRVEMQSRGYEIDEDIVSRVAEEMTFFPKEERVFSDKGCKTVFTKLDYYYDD
# Streptavidin (Streptomyces avidinii), sequence (P22629 whole entry, looked up): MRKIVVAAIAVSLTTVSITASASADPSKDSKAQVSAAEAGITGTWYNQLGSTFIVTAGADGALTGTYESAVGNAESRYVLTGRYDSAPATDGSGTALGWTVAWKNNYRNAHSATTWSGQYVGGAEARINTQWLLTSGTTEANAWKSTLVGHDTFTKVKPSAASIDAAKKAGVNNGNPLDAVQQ
# NADPH oxidase 4 (Homo sapiens), sequence (Q9NPH5 whole entry, looked up): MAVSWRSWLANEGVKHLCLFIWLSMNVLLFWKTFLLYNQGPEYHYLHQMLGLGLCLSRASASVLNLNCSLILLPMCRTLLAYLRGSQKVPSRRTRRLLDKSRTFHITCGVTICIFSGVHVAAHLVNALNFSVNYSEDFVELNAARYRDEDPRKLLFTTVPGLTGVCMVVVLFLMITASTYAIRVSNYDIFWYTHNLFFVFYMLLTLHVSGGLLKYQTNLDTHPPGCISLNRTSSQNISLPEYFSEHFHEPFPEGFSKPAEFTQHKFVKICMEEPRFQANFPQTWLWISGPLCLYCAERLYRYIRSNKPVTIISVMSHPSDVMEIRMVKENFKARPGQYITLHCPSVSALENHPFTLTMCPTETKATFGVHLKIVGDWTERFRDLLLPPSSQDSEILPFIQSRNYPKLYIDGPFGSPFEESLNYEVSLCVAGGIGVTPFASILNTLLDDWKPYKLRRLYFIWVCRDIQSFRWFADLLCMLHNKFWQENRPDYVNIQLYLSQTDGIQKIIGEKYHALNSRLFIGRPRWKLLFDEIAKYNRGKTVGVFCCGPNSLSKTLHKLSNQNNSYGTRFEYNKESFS
# NADPH oxidase 2 (Homo sapiens), sequence (P04839 whole entry, looked up): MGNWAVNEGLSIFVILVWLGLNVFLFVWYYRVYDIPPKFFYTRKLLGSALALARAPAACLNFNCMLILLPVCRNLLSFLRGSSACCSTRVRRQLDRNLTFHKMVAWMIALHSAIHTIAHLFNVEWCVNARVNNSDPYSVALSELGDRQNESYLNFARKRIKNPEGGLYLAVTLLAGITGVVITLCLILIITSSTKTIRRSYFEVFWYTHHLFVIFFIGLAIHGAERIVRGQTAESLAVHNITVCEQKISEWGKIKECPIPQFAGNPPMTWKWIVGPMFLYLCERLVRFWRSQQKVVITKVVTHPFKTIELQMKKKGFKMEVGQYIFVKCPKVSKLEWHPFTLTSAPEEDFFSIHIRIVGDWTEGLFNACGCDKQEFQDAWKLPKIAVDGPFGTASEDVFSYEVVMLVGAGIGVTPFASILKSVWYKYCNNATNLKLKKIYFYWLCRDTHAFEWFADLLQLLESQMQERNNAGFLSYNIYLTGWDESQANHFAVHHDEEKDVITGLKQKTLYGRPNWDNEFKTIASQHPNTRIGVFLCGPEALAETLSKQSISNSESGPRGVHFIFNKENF
Compound,composite z-score [1],z-score [2],z-score [3],z-score [4],z-score [5],composite z-score [6],composite z-score [7],composite z-score [8],composite z-score [9],composite z-score [10],z-score [11],composite z-score [12],z-score [13],z-score [14],z-score [15],z-score [16],z-score [17],z-score [18],z-score [19],z-score [20]
O=C1[C@H]2[C@H]3[C@H](O)[C@H](O)CC(=NOCc4ccccc4)[C@H]3CC[C@H]2C(=O)N1C1CCCCC1,-0.0056,-1.79 (inactive),0.415 (inactive),0.52 (inactive),-0.262 (inactive),0.457,-0.0917,0.161,1.03,0.449,-0.135 (inactive),-0.0222,21.3 (active),2.36 (inactive),0.43 (inactive),0.842 (inactive),-0.441,-0.622 (inactive),-1.09 (inactive),-4.07
CC(CCN1CCCCc2nc(C)c(C)cc21)=NOC[C@@H](O)[C@H]1O[C@@H]2OC(C)(C)O[C@@H]2[C@H]1O,0.228,1.06 (inactive),-0.0386 (inactive),-0.0824 (inactive),1.41 (inactive),-0.0979,-0.248,0.477,0.296,1.62,-1.25 (inactive),-0.265,0.422 (inactive),0.726 (inactive),0.637 (inactive),0.244 (inactive),-0.67,0.0801 (inactive),0.413 (inactive),-0.216
COc1ccc(O[C@H]2C=C[C@@H](c3ccccc3)O[C@@H]2CO)cc1,0.0263,-1.12 (inactive),0.584 (inactive),-0.617 (inactive),-0.265 (inactive),0.145,-0.0412,0.139,0.153,0.507,0.0426 (inactive),-0.0501,2.91 (inactive),1.29 (inactive),-0.0071 (inactive),0.64 (inactive),-0.781,-0.242 (inactive),-0.634 (inactive),-2.07
COCOc1ccc(Br)cc1C(=O)C=Cc1ccc2c(c1)OCO2,-0.18,-3.9 (inactive),-1.46 (inactive),15.5 (active),5.69 (inactive),-0.0743,-0.182,0.61,0.281,0.487,0.677 (inactive),-0.103,8.25 (active),-0.0749 (inactive),0.365 (inactive),-1.11 (inactive),0.835,0.187 (inactive),0.138 (inactive),-1.03
COC(=O)CC=C1c2ccccc2[C@H](OC)[C@H]1C,0.0034,0.553 (inactive),0.624 (inactive),0.478 (inactive),0.345 (inactive),-0.0324,0.0275,0.399,-0.127,0.103,0.101 (inactive),-0.326,0.0311 (inactive),0.269 (inactive),-0.0239 (inactive),-0.0463 (inactive),-0.882,0.457 (inactive),0.644 (inactive),0.199
CC(=O)OC[C@H]1O[C@H](CC=NOCC[C@@H]2C=C[C@H](OC(C)=O)[C@@H](COC(C)=O)O2)C=C[C@@H]1OC(C)=O,0.288,0.366 (inactive),-0.358 (inactive),0.848 (inactive),1.4 (inactive),0.162,-0.0471,1.06,1.05,0.654,0.645 (inactive),0.0483,0.421 (inactive),0.678 (inactive),0.286 (inactive),0.219 (inactive),-0.696,-0.175 (inactive),0.484 (inactive),-0.705
CC(C)(C)N1C(=O)[C@H]2[C@H]3[C@H](O)[C@H](O)CC(=NNC(=O)OCc4ccccc4)[C@H]3CC[C@H]2C1=O,0.0281,-3.97 (inactive),-0.497 (inactive),1.34 (inactive),0.549 (inactive),-0.107,0.125,0.436,0.591,0.897,-1.57 (inactive),-0.0966,0.988 (inactive),-0.0262 (inactive),0.374 (inactive),-1.13 (inactive),0.827,-1.18 (inactive),-0.074 (inactive),-1.11
C=CC[C@@H]1C=C[C@H](ON=C2C[C@@H](O)[C@@H](O)[C@@H]3[C@@H]4C(=O)N(CC)C(=O)[C@@H]4CC[C@@H]23)[C@@H](CO)O1,-0.123,-2.05 (inactive),-1.39 (inactive),2.83 (inactive),-0.247 (inactive),-0.816,-0.104,0.862,0.337,0.652,-0.887 (inactive),-0.208,-0.146 (inactive),-1.65 (inactive),1.55 (inactive),-1.74 (inactive),0.525,-0.284 (inactive),-0.621 (inactive),-2.07
CC(=O)OC[C@H]1O[C@@H](ON=C(C)C)[C@H](OC(C)=O)[C@@H](OC(C)=O)[C@@H]1OC(C)=O,0.47,0.238 (inactive),-0.291 (inactive),0.499 (inactive),0.101 (inactive),-1.26,-0.0695,0.456,0.188,-0.856,-1.83 (inactive),0.145,0.421 (inactive),1.12 (inactive),0.638 (inactive),0.539 (inactive),0.152,1.27 (inactive),0.378 (inactive),-0.611
CCOC(=O)CCN1C(=O)[C@H]2[C@H]3[C@H](O)[C@H](O)CC(=NOCC=C(C)CCC=C(C)C)[C@@H]3CC[C@H]2C1=O,0.377,0.16 (inactive),0.0232 (inactive),0.875 (inactive),0.427 (inactive),0.111,0.0756,0.957,0.588,1.02,-0.879 (inactive),-0.193,0.0845 (inactive),0.278 (inactive),-0.931 (inactive),-0.014 (inactive),0.233,-0.737 (inactive),0.511 (inactive),-0.0503
CC=CC1=C(CO)[C@H](O)[C@H]2O[C@H]2[C@@H]1O,0.0984,-0.0795 (inactive),-0.549 (inactive),-0.525 (inactive),1.26 (inactive),0.162,1.37,0.587,0.131,0.875,-0.412 (inactive),-0.106,-0.312 (inactive),0.367 (inactive),-0.242 (inactive),0.172 (inactive),-0.325,0.623 (inactive),-0.191 (inactive),0.109
C#CCCCON=C1C[C@@H](O)[C@@H](O)[C@@H]2[C@@H]3C(=O)N(C[C@@H]4CCCO4)C(=O)[C@@H]3CC[C@H]12,-0.0106,0.119 (inactive),0.428 (inactive),-0.564 (inactive),0.593 (inactive),0.66,-0.128,0.372,0.406,0.554,-0.25 (inactive),-0.293,0.515 (inactive),0.189 (inactive),-0.0365 (inactive),0.0603 (inactive),0.591,-0.635 (inactive),-1.68 (inactive),-1
CCN1C(=O)[C@H]2[C@H]3[C@H](O)[C@H](O)CC(=NO[C@H](C)c4cn([C@@H]5COC[C@H]5O)nn4)[C@@H]3CC[C@H]2C1=O,0.0122,0.654 (inactive),-0.332 (inactive),0.0013 (inactive),0.446 (inactive),0.079,-0.0468,0.174,0.0806,0.0707,-0.712 (inactive),-0.322,2.21 (inactive),0.76 (inactive),0.436 (inactive),0.564 (inactive),-0.582,0.477 (inactive),0.226 (inactive),0.919
COC(=O)C(C(=O)OC)C1CCCC(=O)C1 (stereo not given),-0.155,-0.509 (inactive),-0.619 (inactive),-0.886 (inactive),-0.0388 (inactive),0.402,-0.274,0.622,1.42,0.769,-1.06 (inactive),-0.284,0.69 (inactive),-0.176 (inactive),0.426 (inactive),-0.29 (inactive),0.649,-1.18 (inactive),-1.61 (inactive),0.921
CC(C)=CCCC(C)=CCON=C1C[C@@H](O)[C@@H](O)[C@@H]2[C@@H]3C(=O)N([C@@H](C)c4ccccc4)C(=O)[C@@H]3CC[C@@H]12,0.143,-1.19 (inactive),0.491 (inactive),-0.834 (inactive),-0.541 (inactive),0.242,-0.121,0.337,1.09,0.672,-0.0368 (inactive),0.0794,0.336 (inactive),-0.168 (inactive),-0.291 (inactive),0.183 (inactive),-0.814,0.311 (inactive),-0.0815 (inactive),-0.919
O=C1CCCC=C1C(O)COCc1ccccc1 (stereo not given),0.154,0.78 (inactive),0.616 (inactive),0.109 (inactive),0.0658 (inactive),1.42,-0.238,-0.465,-0.0394,0.124,-0.245 (inactive),-0.194,0.782 (inactive),0.36 (inactive),-0.0291 (inactive),-0.0223 (inactive),-0.338,0.237 (inactive),0.733 (inactive),0.63
CC(CCN1CCCc2nc(C)c(C)cc21)=NOC[C@@H](O)COCc1ccco1,0.516,-0.244 (inactive),-0.837 (inactive),-0.0638 (inactive),-0.175 (inactive),0.0849,1.26,4.39,4.29,2.5,0.768 (inactive),1.95,3.52 (inactive),0.281 (inactive),0.453 (inactive),0.22 (inactive),-0.815,-0.869 (inactive),-0.583 (inactive),-0.144
